Assay outcomes as filed in PubChem BioAssay.
The sample as a whole holds a higher share of hits than the screen did.
Tg IFNy HTS = blocks Toxoplasma gondii growth in the presence of IFN-gamma; Toxoplasma gondii growth in IFN-gamma-treated host cells; stronger effect = lower value; activity change, negative = inhibition, % (test concentration not listed); 69,000 tested, 3.8% active; in the data active = activity change below about -70%, passing the limit was not always enough;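 also: host cells are HeLa cells infected with Toxoplasma gondii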
Each line names hits and unclear results; the compound was inactive in the other large screens; ! = repeats disagree.

CC(C)(C)c1ccc(NC(=O)Nc2sccc2-n2cccc2)cc1	none
COc1cccc(CNc2nc(-c3nnc(-c4cccc(C)c4)o3)nc3ccccc23)c1	Tg IFNy HTS -92.0
CCCc1c(-c2nc(-c3ccc(C(C)(C)C)cc3)no2)cnn1-c1ccccc1	Tg IFNy HTS -96.8
COCc1nnc(C(=O)N(C)Cc2cccnc2)o1	none
COc1ccc(-c2nnc(-c3nc(NCc4ccc(C)cc4)c4ccccc4n3)o2)cc1	none
Nc1nccc(/C=C/c2c(F)cccc2Cl)n1	Tg IFNy HTS -74
COc1ccc2c(c1)NC1(CCN(C(=O)CC3CCCCC3)CC1)c1cccn1-2	none
Nc1nc(CNC(=O)CCSc2ccc3c(c2)OCCO3)cs1	none
O=C(O)c1c2c(nc3ccccc13)CSc1ccc(Cl)cc1-2	none
CC1CCN(C(=O)c2cc(=O)n(CC(=O)Nc3ccc(F)c(Cl)c3)c3ccccc23)CC1	none
Cc1ccccc1NC(=O)Cn1c(=O)cc(C(=O)N2CCc3ccccc3C2)c2ccccc21	none
Cc1ccc(NCN2C(=O)CSC2=O)c(C)c1	Tg IFNy HTS -88
Cc1cccc(-n2c(SCC(N)=O)nnc2-c2cccs2)c1C	none
O=C(NN1C(=O)[C@@H]2[C@@H]3C=C[C@@H]([C@H]4C[C@@H]34)[C@@H]2C1=O)c1ccc(C(F)(F)F)cc1	none
COc1ccc([C@@H]2C[C@H](O)C(=O)N2C)cc1	none
O=C(CCCl)NCCc1ccccc1	none
O=C(Cn1ncc2c(N3CCN(c4ccccn4)CC3)ncnc21)Nc1cccc(Br)c1	Tg IFNy HTS -99
CCN1c2cc(C)ccc2-n2cccc2C12CCN(S(=O)(=O)c1ccc(OC)cc1)CC2	Tg IFNy HTS -91
CCc1ccccc1NC(=O)c1nnn(Cc2nc(-c3ccccc3)oc2C)c1C	none
COC(=O)c1cc(C)nc2c1c(=O)n(Cc1nc(-c3cccc(C)c3)oc1C)c(=O)n2-c1ccccc1	none
Cc1cc2ncn(CCC(=O)NCCc3nc4ccccc4n3C)c2cc1C	none
COCCN1C(=O)CCC2C1CCN2C(=O)Cc1ccc(OC)cc1 (stereo not drawn)	none
C=CCN1CCN(C)C(=O)C12CCN(C(=O)c1cc(C)[nH]n1)C2 (stereo not drawn)	none
O=C(O)Cn1cnc2ccccc2c1=O	none
CN(C)C(=O)COC1CC2(CCN(c3cnccn3)CC2)c2ccccc21 (stereo not drawn)	none
CN(Cc1ccccn1)C(=O)c1ccc2nnc3ncn(CC4CCCO4)c3c2c1 (stereo not drawn)	none
CCCNC(=O)N1CC2(CCN(S(=O)(=O)c3ccccc3)CC2)c2c(n(C)c3cc(OC)ccc23)[C@H]1CO	none
O=C(c1cc(F)cc(F)c1)N1CCC(n2cnc3cccnc32)CC1	none
Cc1cc(-c2ccc3c(c2)OCO3)cnc1N	none
CCN1c2cc(C)ccc2-n2cccc2C12CCN(C(=O)Nc1ccccc1Cl)CC2	Tg IFNy HTS -110
Cc1ccc(S(=O)(=O)c2ncsc2SCc2ccc(Cl)cc2Cl)cc1	Tg IFNy HTS -94
c1csc(C2N3CCC4(CC3)c3[nH]c5ccccc5c3CCN24)c1 (stereo not drawn)	none
C=CCN1C(=O)COC2(CCN(C(=O)Cc3ccsc3)CC2)C1C (stereo not drawn)	none
Cc1ccc(NC(=O)CN2C(=O)CCc3cc(S(=O)(=O)N4CCC(C)CC4)ccc32)c(C)c1	none
CC[C@@H]1C(=O)N(C)c2cnc(Nc3ccc(C(=O)NC4CCN(C)CC4)cc3OC)nc2N1C1CCCC1	Tg IFNy HTS -76
CN1CCN(C(=O)c2ccc3c(c2)nnn3C)CC1=O	none
Oc1cccc(Nc2ccc(Nc3cccc(O)c3)nn2)c1	none
CN1C(=O)c2cc(NC(=O)c3ccc(C(F)(F)F)cc3)ccc2OC[C@@H]2O[C@@H](CC(=O)NCc3ccc4c(c3)OCO4)CC[C@@H]21	Tg IFNy HTS -82
CCc1ccc(Nc2nc(C(=O)NCc3ccc(C)o3)nc3ccccc23)cc1	none
Cc1cc(C)n(Cc2cc(C(=O)N(C)CCc3ccccn3)n[nH]2)n1	none
CC(C)CC(=O)Nc1n[nH]c2c1CN(C(=O)C1CCN(C)CC1)C2(C)C	Tg IFNy HTS -76
CO[C@H]1CCN(Cc2c(C)noc2C)[C@H]2CN(Cc3cccnc3)C[C@@H]12	none
Oc1[nH]c2ccccc2c1N=Nc1nc(Nc2ccccc2)nc(N2CCOCC2)n1	Tg IFNy HTS -99
Cc1ccc(S(=O)(=O)N2CCC3(CCCN(CC4CCOCC4)C3)C2)cc1 (stereo not drawn)	none
COc1cccc(C(=O)NCCc2csc(-c3ccc(Cl)cc3)n2)c1OC	none
Cc1cc(F)ccc1S(=O)(=O)NCCc1csc(-c2ccc(Cl)cc2)n1	none
CCc1cc(C(=O)Nc2nc3c(s2)CCCCCC3)n(C)n1	none
CO[C@@H](C(=O)N(C)C[C@@H]1OCc2ccccc2-c2ccccc2C(=O)N([C@H](C)CO)C[C@@H]1C)c1ccccc1	none
CSc1cc(-c2ccc(Cl)cc2)nc(-c2ccc(Cl)cc2)c1	none
Cc1cccnc1[C@H](C)NC(=O)CNS(=O)(=O)c1cccs1	none
CC(C)Oc1ccc(C(=O)N[C@H](CNC(=O)CN(C)C)Cc2ccc(-c3cn4cccc([C@H](C)O)c4n3)cc2)cc1Cl	Tg IFNy HTS -80
O=C(c1ccc(F)cc1)N1CCn2nnc(COCc3cccnc3)c2C1	none
COc1ccc(NC(=O)c2ccc(S(=O)(=O)NCc3ccco3)cc2)cc1	none
O=C1C(=O)N2C(=C1C(=O)N1CCCCCC1)c1ccccc1CC21CCCC1	none
O=C(Cn1ncc2c(N3CCCCCC3)ncnc21)NC1CCCCCC1	none
Cc1ccc(-c2coc(-c3ccc(NC(=O)Nc4ccc(F)cc4F)cc3)n2)c(C)c1	none
Cc1ccc(-c2coc(-c3ccc(NC(=O)Nc4ccc5c(c4)OCO5)cc3)n2)c(C)c1	none
Cc1ccc2[nH]c(=O)c(-c3nc(-c4ccc5c(c4)OCO5)no3)c(O)c2c1	none
Cc1ccc(C(=O)NCCCNC(=O)c2ccc(-c3ccc(Cl)c(Cl)c3)o2)cn1	none
Cc1ncc(C(=O)N2CCC(c3cc(Cc4ccccc4)[nH]n3)CC2)c(C)n1	none
CCOc1ccccc1NC(=O)CSc1ccc(Cl)cc1	none
CCOc1ccc(CNC(=O)c2nc(Nc3cccc(C)c3)c3ccccc3n2)cc1	Tg IFNy HTS -94
COc1cccc(NC(=O)Nc2ccc3c(c2)C(=O)N(C)C[C@@H](OC)[C@H](C)CN[C@@H](C)CO3)c1	none
Cc1ccc2c(c1)C(=O)CC1(CCN(C(=O)c3cc(-c4cnn(C)c4C)n[nH]3)CC1)O2	none
Cc1nn(-c2ccccc2)c(C)c1C(N)=O	none
CN(CC(=O)Nc1cccnc1)S(=O)(=O)c1ccc(Cl)cc1	none
OC1(c2ccc(Cl)c(Cl)c2)CSc2nc3cc(C(F)(F)F)ccc3n21 (stereo not drawn)	Tg IFNy HTS -84
Cc1cc(-n2cnnc2)ncc1-c1ccc(C(C)N2CCCC2)cc1 (stereo not drawn)	none
Fc1cccc(CN2CC3CN(Cc4cccs4)CC3C2)c1 (stereo not drawn)	none
CSc1sc(-c2ccno2)c(-c2ccco2)c1C#N	none
COc1ccccc1-c1nc(Cc2noc(-c3ccccc3F)n2)c(C)o1	Tg IFNy HTS -79
NC(=O)c1nc2c(s1)CCNCC2	none
O=C(Nc1cnc2n1CCCC2)c1csc(-c2cccs2)n1	none
CSc1cccc(NC(=O)CN2C(=O)CCc3cc(S(=O)(=O)N4CCCCC4C)ccc32)c1 (stereo not drawn)	Tg IFNy HTS -85.6
